Results: PubChem BioAssay (NCATS)
“And” between values parts separate entries of the source, which are not always exact repeats. Equal entries are not always repeated. Records with an inconclusive call do not appear. The source made the active and inactive calls. Calls follow the shape of the dose curve; as a rule, active = well fitted curve in the direction sought with a large enough effect; inconclusive = small, poorly fitted or top-dose-only effect, or another doubt; inactive = no such curve, though single readings can be large; an effect the other way counts as inactive or inconclusive.

Key:
[1] = Viability qHTS for spleen associated tyrosine kinase inhibitor (SYKi) naive MV4-11 cells (AID 1963823); also: nearly all actives have a fitted effect of over 40% in size
Summary of the method: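 SYKi-naive MV4-11 AML cells, 500 per well, were exposed to library compounds for 72 hr at 37 C, 5% CO2. Viability was then read by CellTiter-Glo luminescence after 10 min at room temperature.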

[2] = Viability qHTS for spleen associated tyrosine kinase inhibitor (SYKi) drug resistant MV4-11 cells (AID 1963824); also: nearly all actives have a fitted effect of over 35% in size
Summary of the method: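 SYK inhibitor-resistant MV4-11 AML cells, 500 per well, added to predispensed compounds and incubated 72 hr at 37 C, 5% CO2. Viability measured by CellTiter-Glo luminescence after 10 min at room temperature.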

[3] = Quantitative highthroughput screen to assess conditional lethalithy of NOMO1 cells grown in RPMI1640 with untreated serum (RPMI+s) (AID 1963876); also: nearly all actives have a fitted effect of over 35% in size;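 as to Viability: 100% = DMSO wells and 0% = empty wells without cells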
Summary of the method: (§1)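 Each medium arm—HPLM with 10% dialyzed FBS, or RPMI1640 with 5 mM glucose and 10% untreated or dialyzed FBS—was screened against an 11-point, 3-fold compound titration for 48 h at 37 °C, with CellTiter-Glo luminescence as endpoint.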

[4] = Quantitative highthroughput screen to assess conditional lethalithy of NOMO1 cells grown in RPMI1640 with dialyzed fetal bovine serum (RPMI+ds) (AID 1963877); also: nearly all actives have a fitted effect of over 30% in size;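 as to Viability: series mostly up to about 46 µM; 100% = DMSO control wells and 0% = empty wells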
Summary of the method: as §1

[5] = Quantitative highthroughput screen to assess conditional lethalithy of NOMO1 cells grown in Human Plasma-Like Medium with dialyzed fetal bovine serum (HPLM+ds) (AID 1963878); also: nearly all actives have a fitted effect of over 35% in size;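 as to Viability: 100% = DMSO wells and 0% = empty wells on each plate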
Summary of the method: as §1

[6] = Quantitative highthroughput screen to assess conditional lethalithy of P12 Ichikawa cells grown in Human Plasma-Like Medium with dialyzed fetal bovine serum (HPLM+ds) (AID 1963879); conditions: Potency: viability; also: nearly all actives have a fitted effect of over 35% in size; as to Viability: series mostly up to about 46 µM
Summary of the method: as §1

[7] = Quantitative highthroughput screen to assess conditional lethalithy of P12 Ichikawa cells grown in RPMI1640 with dialyzed fetal bovine serum (RPMI+ds) (AID 1963880); conditions: Potency: P12-Ichikawa viability; also: nearly all actives have a fitted effect of over 35% in size;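 as to Viability: 100% = DMSO wells and 0% = empty wells on each plate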
Summary of the method: as §1

[8] = Quantitative highthroughput screen to assess conditional lethalithy of P12 Ichikawa cells grown in RPMI1640 with untreated serum (RPMI+s) (AID 1963881); conditions: Potency: viability; also: nearly all actives have a fitted effect of over 35% in size;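 as to Viability: series mostly up to about 46 µM; 100% = DMSO wells and 0% = empty wells without cells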
Summary of the method: as §1

[9] = Quantitative highthroughput screen to assess conditional lethalithy of SEM cells grown in Human Plasma-Like Medium with dialyzed fetal bovine serum (HPLM+ds) (AID 1963882); also: nearly all actives have a fitted effect of over 35% in size; as to Viability: series mostly up to about 46 µM
Summary of the method: as §1

[10] = Quantitative highthroughput screen to assess conditional lethalithy of SEM cells grown in RPMI1640 with unreated serum (RPMI+s) (AID 1963883); also: nearly all actives have a fitted effect of over 35% in size;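 as to Viability: 100% = DMSO wells and 0% = empty wells without cells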
Summary of the method: as §1

[11] = Quantitative highthroughput screen to assess conditional lethalithy of SEM cells grown in RPMI1640 with dialyzed fetal bovine serum (RPMI+ds) (AID 1963884); also: nearly all actives have a fitted effect of over 35% in size;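 as to Viability: series mostly up to about 46 µM; 100% = DMSO control wells and 0% = empty wells without cells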
Summary of the method: as §1

[12] = Cellular viability qHTS for adrenocortical cancer (ACC) cell line SW-13 (AID 1963989); conditions: SW-13 ACC cells viability, CellTiter-Glo, 48 h; activity (max response): hits give low values; also: nearly all actives have a fitted effect of over 65% in size;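 as to activity (max response): cells grown in serum-free medium with ITS supplement; % is scaled to controls: 0 for no effect and ±100 for the full control effect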
Summary of the method: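 Compound titrations (up to 46 uM final, in DMSO) were applied to SW-13 cells for 48 h at 37C/5% CO2. Reading used CellTiter-Glo after 20 min at room temperature; fitted curves yielded IC50 and efficacy.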

[13] = Cellular viability qHTS for adrenocortical cancer (ACC) cell line NCI-H295R (AID 1963990); also: nearly all actives have a fitted effect of over 60% in size
Summary of the method: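 Readout: CellTiter-Glo luminescence, 20 min RT. Exposure: 48 h, 37C/5% CO2. Cells: NCI-H295R, ITS-DMEM serum-free. Range: up to 46 uM. Analysis: 4PL fit, IC50 plus efficacy.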
Potency is read from the fitted curve at half-maximal effect.

OCCCNc1cc(-c2ccnc(Nc3cccc(Cl)c3)n2)ccn1
active: Potency [1] 82 nM and 83.3 nM | Potency [2] 58 nM and 66.1 nM | Potency [3] 0.187 µM | Potency [4] 0.209 µM | Potency [5] 0.235 µM | Potency [6] 0.662 µM | Potency [7] 0.469 µM | Potency [8] 0.526 µM | Potency [9] 0.166 µM | Potency [10] 0.235 µM | Potency [11] 0.209 µM | Potency [12] 0.447 µM

COc1ccc2c(c1)c(CC(=O)OCC(=O)O)c(C)n2C(=O)c1ccc(Cl)cc1
inactive: Potency [1] | Potency [2] | Potency [3] | Potency [4] | Potency [5] | Potency [6] | Potency [7] | Potency [8] | Potency [9] | Potency [10] | Potency [11] | activity (max response) [12] -2.34%

COC(=O)C1C2CC3c4[nH]c5cc(OC)ccc5c4CCN3CC2CC(OC(=O)c2cc(OC)c(OC)c(OC)c2)C1OC (stereo not given)
inactive: Potency [3] | Potency [4] | Potency [5] | Potency [6] | Potency [7] | Potency [8] | Potency [9] | Potency [10] | Potency [11] | activity (max response) [12] -10.6%
active: Potency [1] 16.6 µM | Potency [2] 11.8 µM

Cc1nc(C(=O)NCC(=O)O)c(O)c2ccc(Oc3ccccc3)cc12
inactive: Potency [1] | Potency [2] | Potency [3] | Potency [4] | Potency [5] | Potency [6] | Potency [7] | Potency [8] | Potency [9] | Potency [10] | Potency [11] | activity (max response) [12] 0.299%

O=C(c1ccc(Nc2nccc(-c3cc4ccccc4s3)n2)cc1)N1CCC(N2CCCC2)CC1
active: Potency [1] 920 nM and 468 nM | Potency [2] 1.64 µM and 731 nM | Potency [3] 26.4 µM | Potency [4] 26.4 µM | Potency [5] 13.2 µM | Potency [6] 18.7 µM | Potency [7] 16.6 µM | Potency [8] 23.5 µM | Potency [9] 7.43 µM | Potency [10] 9.35 µM | Potency [11] 9.35 µM | Potency [12] 6.31 µM | Potency [13] 5.62 µM

N#Cc1c(O)c2c(-c3ccc(-c4ccccc4O)cc3)csc2[nH]c1=O
inactive: Potency [1] | Potency [2] | Potency [3] | Potency [4] | Potency [5] | Potency [6] | Potency [7] | Potency [8] | Potency [9] | Potency [10] | Potency [11] | activity (max response) [12] 4.91% | Potency [13]

CCC(=O)NCC[C@@H]1CCc2ccc3c(c21)CCO3
inactive: Potency [1] | Potency [2] | Potency [3] | Potency [4] | Potency [5] | Potency [6] | Potency [7] | Potency [8] | activity (max response) [12] -6.57% | Potency [13]
active: Potency [9] 3.32 µM | Potency [10] 5.26 µM | Potency [11] 5.26 µM

Cc1ccc(C(=O)c2cc(O)c(O)c([N+](=O)[O-])c2)cc1
active: Potency [1] 20.9 µM | Potency [2] 23.5 µM | Potency [13] 23.1 µM and 31.6 µM
inactive: Potency [3] | Potency [4] | Potency [5] | Potency [6] | Potency [7] | Potency [8] | Potency [9] | Potency [10] | Potency [11]

CC(C(=O)O)c1cccc(C(=O)c2ccccc2)c1 (stereo not given)
inactive: Potency [1] | Potency [2] | Potency [3] | Potency [4] | Potency [5] | Potency [6] | Potency [7] | Potency [8] | Potency [9] | Potency [10] | activity (max response) [12] 3.98% and 6.3% | Potency [13]

CNC(=O)c1ccc2cc(C3(O)CCn4cncc43)ccc2c1 (stereo not given)
inactive: Potency [1] | Potency [2] | Potency [3] | Potency [4] | Potency [5] | Potency [6] | Potency [7] | Potency [8] | Potency [9] | Potency [10] | Potency [11] | activity (max response) [12] -3.07% | Potency [13]

O=C(O)C1CCCN(CCC=C(c2ccccc2)c2ccccc2)C1 (stereo not given)
inactive: Potency [1] | Potency [2] | Potency [3] | Potency [4] | Potency [5] | Potency [6] | Potency [7] | Potency [8] | Potency [9] | Potency [10] | Potency [11] | activity (max response) [12] -5.26% | Potency [13]

CC(C)(CO)[C@@H](O)C(=O)NCCC(=O)O
inactive: Potency [1] | Potency [2] | Potency [3] | Potency [4] | Potency [5] | Potency [6] | Potency [7] | Potency [8] | Potency [9] | Potency [10] | activity (max response) [12] -17.7% | Potency [13]

COc1cc2c(cc1OC)CC(=O)N(CCCN(C)C[C@H]1Cc3cc(OC)c(OC)cc31)CC2
inactive: Potency [1] | Potency [2] | Potency [3] | Potency [4] | Potency [5] | Potency [6] | Potency [7] | Potency [8] | Potency [9] | Potency [10] | Potency [11] | activity (max response) [12] 10.3% | Potency [13]

c1ccc2c(CCNc3ccc(Nc4ccncc4)cc3)c[nH]c2c1
active: Potency [1] 1.16 µM and 525 nM | Potency [2] 731 nM and 590 nM | Potency [3] 16.6 µM | Potency [4] 18.7 µM | Potency [5] 14.8 µM | Potency [6] 23.5 µM | Potency [7] 20.9 µM | Potency [8] 16.6 µM | Potency [9] 0.935 µM | Potency [10] 0.372 µM | Potency [11] 0.833 µM | Potency [12] 1.58 µM | Potency [13] 3.55 µM
